Seven compounds from PubChem BioAssay (NCI) can be followed below.

“And” between values parts separate entries of the source, which are not always exact repeats. Identical values can stand only once. Compounds without any hit were thinned out: in the full panel of roughly 83,000, 20% have a hit.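 Interpretation: 100, growth as untreated; towards 0, rising growth inhibition; 0, no net growth; 0 to -100, cell death. Compounds scoring below 10 were considered active.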 The source made the active and inactive calls.

Test systems include SR leukemia; RPMI-8226 leukemia; OVCAR-8 ovarian; OVCAR-5 ovarian; OVCAR-4 ovarian; SK-OV-3 ovarian; IGROV1 ovarian; OVCAR-3 ovarian; HS 578T breast; NCI/ADR-RES ovarian; T-47D breast; BT-549 breast; MDA-MB-435 melanoma; SW-620 colon; MCF7 breast; HCT-116 colon; HCC-2998 colon; KM12 colon.
What all share (assay): NCI-60 one-dose screen, 48 h (100 = growth as untreated, 0 = no growth, -100 = all killed)
Holding throughout (settings): 10 µM unless noted

`COc1ccc(-c2cc(-c3cccc(Cl)c3)c(C#N)c(=O)[nH]2)c(OC)c1`: the growth was 111% (inactive) with SR leukemia; 68.3% (inactive) with RPMI-8226 leukemia; 94.4% (inactive) in the experiment with OVCAR-8 ovarian; 99.1% (inactive) with OVCAR-5 ovarian; 91.8% (inactive) in the experiment with OVCAR-4 ovarian; 114% (inactive) with SK-OV-3 ovarian. In addition, the growth in the experiment on IGROV1 ovarian is 92.1% (inactive); with OVCAR-3 ovarian, 90.5% (inactive); with HS 578T breast, 74.4% (inactive); in the experiment on NCI/ADR-RES ovarian it was 90.9% (inactive); with T-47D breast, 97.8% (inactive); in the experiment with BT-549 breast, 85.9% (inactive). In addition, the growth in the experiment with MDA-MB-435 melanoma is 87.1% (inactive); in the experiment with SW-620 colon it was 96.3% (inactive); in the experiment on MCF7 breast, 88.7% (inactive); in the experiment with HCT-116 colon, 96.9% (inactive); in the experiment on HCC-2998 colon, 106% (inactive); with KM12 colon it was 102% (inactive).
As for `NS(=O)(=O)OCC1OC(n2cnc3cncnc32)C(O)C1O` (stereo unspecified), the growth in the experiment on SR leukemia is 2.84% [0.1 µM] (active) and 3.32% [0.1 µM] (active); in the experiment on RPMI-8226 leukemia it was 25.1% [0.1 µM] (inactive); in the experiment on OVCAR-8 ovarian it was 1.63% [0.1 µM] (active) and 1.09% [0.1 µM] (active); in the experiment with OVCAR-5 ovarian, 24.4% [0.1 µM] (inactive) and 6.91% [0.1 µM] (active); with OVCAR-4 ovarian, 14.6% [0.1 µM] (inactive) and 11.4% [0.1 µM] (inactive); with SK-OV-3 ovarian, 18.5% [0.1 µM] (inactive) and 21.6% [0.1 µM] (inactive). The growth is 18% [0.1 µM] (inactive) and 48.5% [0.1 µM] (inactive) in the experiment on IGROV1 ovarian; 38.6% [0.1 µM] (inactive) and 28.1% [0.1 µM] (inactive) in the experiment on OVCAR-3 ovarian; 55.8% [0.1 µM] (inactive) in the experiment with HS 578T breast; -5.79% [0.1 µM] (active) and 4.02% [0.1 µM] (active) with NCI/ADR-RES ovarian; 7.17% [0.1 µM] (active) and 10.8% [0.1 µM] (inactive) in the experiment with T-47D breast; 36% [0.1 µM] (inactive) and 32.4% [0.1 µM] (inactive) in the experiment with BT-549 breast. Also, the growth is 1.21% [0.1 µM] (active) and 13.3% [0.1 µM] (inactive) in the experiment with MDA-MB-435 melanoma; 5.5% [0.1 µM] (active) and 6.37% [0.1 µM] (active) in the experiment with SW-620 colon; 5.2% [0.1 µM] (active) and 3.48% [0.1 µM] (active) in the experiment on MCF7 breast; 2.55% [0.1 µM] (active) and 6.83% [0.1 µM] (active) with HCT-116 colon; 30.7% [0.1 µM] (inactive) and 22.9% [0.1 µM] (inactive) in the experiment on HCC-2998 colon; 14% [0.1 µM] (inactive) and 10.4% [0.1 µM] (inactive) in the experiment on KM12 colon.
`Nc1ncc(-c2ccc3ncnc(N4CCc5ccc(Cl)cc54)c3c2)cc1C(F)(F)F`: the growth in the experiment with SR leukemia was -5.75% (active); in the experiment with RPMI-8226 leukemia, -3.24% (active); with OVCAR-8 ovarian, 25.2% (inactive); in the experiment on OVCAR-5 ovarian, 12.2% (inactive); with OVCAR-4 ovarian it was 8.43% (active); in the experiment with SK-OV-3 ovarian, 6.83% (active). In addition, the growth in the experiment on IGROV1 ovarian is -53.3% (active); with OVCAR-3 ovarian it was 10.8% (inactive); in the experiment on HS 578T breast, -14.3% (active); in the experiment with NCI/ADR-RES ovarian, 20.3% (inactive); in the experiment with T-47D breast, 12% (inactive); in the experiment with BT-549 breast, -2.6% (active). Further, the growth in the experiment with MDA-MB-435 melanoma was 13.7% (inactive); in the experiment with SW-620 colon, 34.8% (inactive); with MCF7 breast, 7.34% (active); in the experiment with HCT-116 colon it was 23.3% (inactive); with HCC-2998 colon it was 22.3% (inactive); with KM12 colon, 13.4% (inactive).
Turning to `COC(=O)c1[nH]nc(OC)c1C1(C(C#N)c2nc3ccccc3s2)CCCc2ccccc21` (stereo unspecified), the growth was 99.8% (inactive) in the experiment on SR leukemia; 94.7% (inactive) in the experiment with RPMI-8226 leukemia; 100% (inactive) in the experiment with OVCAR-8 ovarian; 80.3% (inactive) with OVCAR-5 ovarian; 103% (inactive) with OVCAR-4 ovarian; 87% (inactive) with SK-OV-3 ovarian. Moreover, the growth was 79% (inactive) in the experiment on IGROV1 ovarian; 98.6% (inactive) in the experiment on OVCAR-3 ovarian; 99.2% (inactive) in the experiment on HS 578T breast; 101% (inactive) in the experiment with NCI/ADR-RES ovarian; 84.1% (inactive) in the experiment with T-47D breast; 88.2% (inactive) with BT-549 breast. In addition, the growth is 104% (inactive) in the experiment with MDA-MB-435 melanoma; 104% (inactive) in the experiment with SW-620 colon; 84.8% (inactive) in the experiment with MCF7 breast; 104% (inactive) in the experiment with HCT-116 colon; 102% (inactive) with HCC-2998 colon; 97% (inactive) in the experiment with KM12 colon.
On to `Cc1cc(N2CCN(CC(=O)Nc3ccc4c(ccn4Cc4ccccc4)c3)CC2)nc(N2CCCCCC2)n1`, for which the growth was 29.2% (inactive) with SR leukemia; 41.5% (inactive) with RPMI-8226 leukemia; 31.6% (inactive) in the experiment with OVCAR-8 ovarian; 75.6% (inactive) with OVCAR-5 ovarian; 51.8% (inactive) with OVCAR-4 ovarian; 48.2% (inactive) in the experiment on SK-OV-3 ovarian. Moreover, the growth was 42.3% (inactive) in the experiment with IGROV1 ovarian; 62.8% (inactive) in the experiment with OVCAR-3 ovarian; 62.8% (inactive) with HS 578T breast; 39.6% (inactive) with NCI/ADR-RES ovarian; 42.7% (inactive) with T-47D breast; 65.1% (inactive) in the experiment on BT-549 breast. Also, the growth in the experiment with MDA-MB-435 melanoma is 60.7% (inactive); in the experiment with SW-620 colon it was 56.8% (inactive); with MCF7 breast it was 20.5% (inactive); in the experiment with HCT-116 colon it was 38.8% (inactive); in the experiment with HCC-2998 colon, 64.5% (inactive); in the experiment with KM12 colon, 37.6% (inactive).
On to `CC(=O)c1nn(-c2ccccc2)/c(=N/N=Cc2cn(-c3ccccc3)nc2-c2cc3ccccc3oc2=O)s1`, for which the growth in the experiment on SR leukemia was 88.1% (inactive); in the experiment on RPMI-8226 leukemia, 102% (inactive); in the experiment with OVCAR-8 ovarian it was 103% (inactive); in the experiment on OVCAR-5 ovarian, 106% (inactive); in the experiment with OVCAR-4 ovarian it was 104% (inactive); with SK-OV-3 ovarian it was 106% (inactive). In addition, the growth was 107% (inactive) with IGROV1 ovarian; 116% (inactive) in the experiment on OVCAR-3 ovarian; 115% (inactive) in the experiment with HS 578T breast; 107% (inactive) with NCI/ADR-RES ovarian; 89.1% (inactive) in the experiment with T-47D breast; 105% (inactive) in the experiment with BT-549 breast. The growth was 103% (inactive) in the experiment on MDA-MB-435 melanoma; 104% (inactive) with SW-620 colon; 91.5% (inactive) in the experiment on MCF7 breast; 97.6% (inactive) with HCT-116 colon; 108% (inactive) with HCC-2998 colon; 106% (inactive) in the experiment on KM12 colon.
For the compound `COCCn1cc(-c2nc(-c3cn(CCOC)c4ncccc34)cs2)c2ccccc21`, the growth in the experiment with SR leukemia was 102% (inactive); in the experiment on RPMI-8226 leukemia, 45.2% (inactive); with OVCAR-8 ovarian, 97.7% (inactive); with OVCAR-5 ovarian, 46% (inactive); in the experiment with OVCAR-4 ovarian, 23.1% (inactive); with SK-OV-3 ovarian, 63.3% (inactive). The growth in the experiment on IGROV1 ovarian was 36.7% (inactive); with OVCAR-3 ovarian, 17.2% (inactive); in the experiment with HS 578T breast it was 86.7% (inactive); in the experiment on NCI/ADR-RES ovarian, 95.2% (inactive); in the experiment on T-47D breast, -3.64% (active); with BT-549 breast, 77.7% (inactive). The growth with MDA-MB-435 melanoma is 108% (inactive); in the experiment on SW-620 colon it was 115% (inactive); with MCF7 breast it was 10.5% (inactive); in the experiment on HCT-116 colon, 79.9% (inactive); in the experiment with HCC-2998 colon, 42.2% (inactive); in the experiment on KM12 colon it was 21.1% (inactive).
